Compound activity (PubChem)
The list is not random: actives were taken first. Their share in the collection is about 4.6%.
TIM10 inh: growth inhibitors of isogenic TIM10 control yeast, primary screen, counter-screen for tim10-1 yeast inhibitor project, luminescence, uHTS; 330,000 compounds, 1.4% hits; inhibition, % at 10 µM; S. cerevisiae TIM10 strain growth, BacTiter-Glo luminescence, 24 h;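 active means inhibition of 40% or more at the single tested concentration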;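 further: wild-type TIM10 isogenic control strain grown at permissive 25 °C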
PfHsp90 yeast 2: growth inhibition of PfHsp90-expressing yeast, primary screen, antimalarial PfHsp90 inhibitor project, S. cerevisiae, BacTiter-Glo luminescence, single point, set 2; inhibition, % at 9.4 µM; BacTiter-Glo ATP, 48 h; yeast lacking PDR1 and PDR3 efflux regulators; 310,000 compounds, 0.32% hits;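 active means every replicate shows inhibition above about 80%, whatever the replicate mean, limit read from the data; inconclusive means mean inhibition reaches the set limit but some replicate falls short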
tim23-1 inh: growth inhibitors of tim23-1 mutant yeast, primary screen, luminescence, uHTS | S. cerevisiae tim23-1 growth, BacTiter-Glo luminescence, 24 h | inhibition, % at 20 µM | 330,000 compounds, 1.3% hits | AID 463212, 2010;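 active means growth inhibition of the mutant yeast at or above 50%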;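 further: temperature-sensitive mutant grown at 25 °C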
tim10-1 inh: growth inhibitors of tim10-1 mutant yeast, primary screen, luminescence, uHTS; S. cerevisiae tim10-1 ts strain growth, BacTiter-Glo, 24 h; 330,000 compounds, 2.2% hits; inhibition, % at 20 µM;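 active means inhibition of at least 40%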;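 further: mutant grown at 25 °C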
V-ATPase pHluor: regulators of yeast V-ATPase proton pumping, primary screen, pHLuorin cytosolic pH fluorescence; S. cerevisiae; response, % at 10 µM; 350,000 compounds, 0.37% hits; AID 504577, 2011; in the data active means response mostly above about 7.3%, no sharp cut-off; inactive means mostly below about 5.4%; further: actives read high
SKKanGAS inh: S. pyogenes SKKanGAS growth inhibitors in kanamycin, primary screen, streptokinase expression inhibitor project, SKKanGAS strain, BacTiter-Glo luminescence; 300,000 compounds, 1.3% hits; 6 h; inhibition, % at 7.5 µM; AID 1662, 2009;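 active means mean replicate score, as percent of positive control median, at least 50; inconclusive means mean below 50 but one replicate at or above 50; inactive means mean and every replicate below 50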;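 further: strain carries kanamycin resistance gene driven by streptokinase promoter and grows in 40 µg/ml kanamycin; loss of luminescence reflects streptokinase promoter inhibition or plain growth inhibition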
Large screens that a line does not name were inactive; ! = not confirmed by another sample.

COc1ccc(CCNC(=S)NC2CCN(Cc3ccccc3)CC2)cc1	none
CCOC(=O)c1c(-c2ccc(OC)cc2)csc1/N=C/C1=C(O)CCCC1=O	SKKanGAS inh 57.3
Cc1noc(C)c1S(=O)(=O)NCc1ccc(CN(C)C)cc1	none (no result: SKKanGAS inh)
COc1ccccc1-n1cc(-c2ccccc2)[nH]c1=S	none
CCS(=O)(=O)n1nc(-c2ccc(C)cc2)nc1N	none
O=C(NNC(=S)NC(=O)c1cccnc1)c1ccc(Cl)cc1	SKKanGAS inh 51.9
CNCc1ccccc1Sc1ccc(OC)cc1	none
CCc1nn(CCCC(=O)N2CCc3ccccc3C2)c(=O)c2cc3occc3n12	none
Cc1nn(Cc2c(Cl)cccc2Cl)c(C)c1NC(=O)c1cn(-c2ccccc2)nc1-c1ccccc1	SKKanGAS inh 63
C#CCOCCOCCOCCNc1nc(N2CCN(C(=O)CCCCCCCCCCNC(=O)[C@H](CCCCN)n3cc(C)nn3)CC2)nc(N2CCN(C(=O)CCCCCCCCCCNC(=O)[C@@H]([C@H](C)CC)n3cc(CCCCCN)nn3)CC2)n1	none (no result: SKKanGAS inh)
O=C(C[n+]1ccccc1)N/N=C/c1ccc(Cl)c(Cl)c1	none
Cc1c(/C=N/Nc2nc3ccccc3[nH]2)c2ccccc2n1C	SKKanGAS inh 88
O=C(Nc1ccccc1)C(=O)Nc1ccc2c(c1)N(C(=O)C1CC1)CCC2	SKKanGAS inh 54.5 (no result: PfHsp90 yeast 2)
C=CCn1c(SCc2c(C)noc2C)nc2sc3c(c2c1=O)CCCCC3	SKKanGAS inh 54 (no result: PfHsp90 yeast 2)
Cc1ccccc1OCC(=O)NC1=NCCS1	V-ATPase pHluor 16.6
CCOC(=O)c1c(-c2ccc(C)o2)csc1NC(=S)NC(=O)c1cccs1	SKKanGAS inh 61
CCCSc1nsc(NC(=O)Nc2ccc(F)cc2F)n1	SKKanGAS inh 64.0
Cc1cc(C(=O)N/N=C/c2cc(Br)cc([N+](=O)[O-])c2O)c2ccccc2n1	SKKanGAS inh 106
COc1ccc(OCC(=O)NNC(=O)c2cccc(O)c2)cc1	none
O=C(NC(=S)Nc1ccc(Cl)c(C(=O)O)c1)c1cccc(COc2ccccc2)c1	SKKanGAS inh 56
O=C(Cc1ccc(S(=O)(=O)N2CCCC2)s1)Nc1nc2c(s1)CCCC2	SKKanGAS inh 62.3 (no result: PfHsp90 yeast 2)
O=C(O)C1CCc2nc(NCc3ccccc3)nc(NCc3ccccc3)c2C1 (stereo not drawn)	none (no result: TIM10 inh, tim23-1 inh, tim10-1 inh, SKKanGAS inh)
CC1(C)S[C@@H]2[C@H](NC(=O)C(NC(=O)N3CCNC3=O)c3ccccc3)C(=O)N2[C@H]1C(=O)O (stereo partly drawn)	SKKanGAS inh 114
CC(/C=C/c1ccco1)=N\NC(=O)c1cc(Cl)ccc1O	SKKanGAS inh 70
Cc1ccc(/C=C2/Sc3ccc(C(=O)N4CCN(C)CC4)cc3NC2=O)cc1	SKKanGAS inh 53.7
O=C(NCc1ccccc1C(F)(F)F)C1CC(c2ccccc2[N+](=O)[O-])=NO1 (stereo not drawn)	none (no result: PfHsp90 yeast 2)
CNC(=O)C[C@@H]1C(=O)N(c2ccc(Br)cc2)CC1(C)C	none (no result: TIM10 inh, PfHsp90 yeast 2, tim23-1 inh, tim10-1 inh, SKKanGAS inh)
COc1cccc2c1C(=O)c1c(O)c3c(c(O)c1C2=O)C[C@@](O)(C(=O)CO)C[C@@H]3O[C@H]1C[C@H](N)[C@@H](O)[C@H](C)O1	SKKanGAS inh 107.6
CCc1ccc(O)c(N=Cc2ccccc2O)c1	none
O=C(NC(=S)Nc1ccc2c(c1)OCO2)c1ccccc1	none
COC(=O)C1=C(C(=O)OC)[C@@H]2N(C)c3ccc(OC)cc3[C@@]23C[C@@H](C(=O)OC)N(C(=O)COCc2ccccc2)C3=N1	none (no result: PfHsp90 yeast 2, V-ATPase pHluor)
CC(=O)c1sc(=S)n(-c2ccccc2)c1C	none
CC1(C)S[C@@H]2[C@H](NC(=O)Cc3ccccc3)C(=O)N2[C@H]1C(=O)O	SKKanGAS inh 100!
COC1OC2COC(c3ccccc3)OC2C2OC12 (stereo not drawn)	none (no result: TIM10 inh, tim23-1 inh, tim10-1 inh, SKKanGAS inh)
Cc1cc(-c2ccccc2)nc(N/N=C/c2cccnc2)n1	none
O=C(CNc1cccc2ccccc12)N/N=C/c1ccc([N+](=O)[O-])o1	SKKanGAS inh 131.4
COCc1ccccc1C1=CC(=O)C[C@H](c2ccc(OC)cc2)C1	none (no result: SKKanGAS inh)
